Activity calls are given as the source filed them.

This passage reports z-score and composite z-score results from PubChem BioAssay.

Assay [1] is described as follows: optical density shifts of acrAB sulA E. coli – strain DRC41, OD650, 48 h, E. coli filamentation inducer project, primary screen (AID 1152).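 Further: E. coli MC1000 strain DRC41 lacking acrAB efflux pump and sulA.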 Conditions: higher = more signal, called active from +8 up or from −8 down.
The nature of assay [2]: probe aLefty1 binding on compound microarray – biochemical, small-molecule microarray, 635/667 nm fluorescence, primary screen (AID 1153).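 Further: score merges spot fluorescence with signal-to-noise ratio from the scanned slide images.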 Conditions: higher = more signal.
Assay [3] can be described thus: plasmodial surface anion channel blockers, osmotic lysis – cell-based, P. falciparum Indochina, OD700, 1 h, primary screen (AID 1154). Conditions: P. falciparum Indochina infected RBC osmotic lysis, higher = more signal, called active from +8 up or from −8 down.
The nature of assay [4]: plasmodial surface anion channel blockers, osmotic lysis – cell-based, P. falciparum Indochina, OD700, 2 h, primary screen (AID 1155).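 Further: lysis reports solute entry through the parasite surface anion channel PSAC.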 Conditions: P. falciparum Indochina infected erythrocytes, higher = more signal, called active from +8 up or from −8 down.
A short description of assay [5]: changes in parasitized red cell lysis, either direction – P. falciparum Indochina, OD700, 3 h, PSAC antagonist project, primary screen (AID 1156). The following applies: P. falciparum-infected erythrocytes, osmotic lysis, higher = more signal, called active from +8 up or from −8 down.
Assay [6] is described as follows: plasmodial surface anion channel blockers, osmotic lysis – cell-based, P. falciparum Indochina, OD700, 18 h, primary screen (AID 1157). The following applies: P. falciparum Indochina infected erythrocytes, osmotic lysis OD700, 18 h; higher = more signal, called active from +8 up or from −8 down.
The nature of assay [7]: S6 kinase pathway phospho-S6 level changes – cell-based, A549, cytoblot, luminescence, serum-stimulated, primary screen (AID 1158).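 Further: serum-stimulated A549 lung adenocarcinoma cells; signal is phosphorylated S6 detected by cytoblot immunostaining with HRP secondary.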 The following applies: 5 h, higher = more signal.
Assay [8] deals with NADPH oxidase 2 (Homo sapiens) (UniProt P04839). The assay is described as follows: compounds shifting NOX2 Amplex Red fluorescence – cell-based, HEK293-NOX2, PMA-stimulated, NOX inhibitor project, primary screen (AID 1159). Further: test concentration not given here. Conditions: 45 min, higher = more signal, called active from +8 up or from −8 down.
NADPH oxidase 2 (Homo sapiens), sequence (P04839 whole entry, looked up): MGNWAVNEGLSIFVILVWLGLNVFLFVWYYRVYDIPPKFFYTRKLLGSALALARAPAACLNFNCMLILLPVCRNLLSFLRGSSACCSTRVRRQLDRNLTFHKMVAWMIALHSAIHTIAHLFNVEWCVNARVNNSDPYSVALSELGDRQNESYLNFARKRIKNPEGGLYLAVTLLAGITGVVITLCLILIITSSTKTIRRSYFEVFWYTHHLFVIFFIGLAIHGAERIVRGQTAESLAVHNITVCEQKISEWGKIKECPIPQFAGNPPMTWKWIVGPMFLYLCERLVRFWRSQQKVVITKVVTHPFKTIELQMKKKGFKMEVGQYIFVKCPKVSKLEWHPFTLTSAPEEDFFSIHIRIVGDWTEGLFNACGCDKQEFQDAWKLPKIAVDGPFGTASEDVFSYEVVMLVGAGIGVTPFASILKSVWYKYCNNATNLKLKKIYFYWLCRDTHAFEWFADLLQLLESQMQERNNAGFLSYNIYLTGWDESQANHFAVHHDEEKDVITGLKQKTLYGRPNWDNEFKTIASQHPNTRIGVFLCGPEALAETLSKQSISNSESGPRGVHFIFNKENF
The target of assay [9] is NADPH oxidase 4 (Homo sapiens) (UniProt Q9NPH5). The assay is described as follows: compounds shifting NOX4 Amplex Red fluorescence – cell-based, HEK293-NOX4, tetracycline-induced, NOX inhibitor project, primary screen (AID 1160). The following applies: HEK293-NOX4, Amplex Red H2O2 fluorescence, 45 min; higher = more signal, called active from +8 up or from −8 down.
NADPH oxidase 4 (Homo sapiens), sequence (Q9NPH5 whole entry, looked up): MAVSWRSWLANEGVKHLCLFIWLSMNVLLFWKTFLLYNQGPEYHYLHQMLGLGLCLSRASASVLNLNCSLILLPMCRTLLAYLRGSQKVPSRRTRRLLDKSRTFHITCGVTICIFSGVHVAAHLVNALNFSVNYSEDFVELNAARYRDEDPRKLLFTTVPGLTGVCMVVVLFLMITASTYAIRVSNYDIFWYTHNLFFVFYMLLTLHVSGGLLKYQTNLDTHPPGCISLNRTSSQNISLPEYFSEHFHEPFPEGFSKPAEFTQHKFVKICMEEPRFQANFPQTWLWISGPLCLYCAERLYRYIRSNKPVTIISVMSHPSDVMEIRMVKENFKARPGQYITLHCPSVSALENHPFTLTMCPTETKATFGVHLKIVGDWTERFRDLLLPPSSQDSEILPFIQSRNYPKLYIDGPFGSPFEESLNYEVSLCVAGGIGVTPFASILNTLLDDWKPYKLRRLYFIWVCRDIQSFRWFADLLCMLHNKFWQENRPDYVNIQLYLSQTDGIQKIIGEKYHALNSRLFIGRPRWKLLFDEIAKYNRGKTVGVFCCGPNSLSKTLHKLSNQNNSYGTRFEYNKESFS
The target of assay [10] is NADPH oxidase 5 (Homo sapiens) (UniProt Q96PH1). The assay is described as follows: compounds shifting NOX5 Amplex Red fluorescence – cell-based, HEK293-NOX5, NOX inhibitor project, primary screen (AID 1161). Conditions: HEK293-NOX5, ionomycin, 45 min, higher = more signal.
NADPH oxidase 5 (Homo sapiens), sequence (Q96PH1 whole entry, looked up): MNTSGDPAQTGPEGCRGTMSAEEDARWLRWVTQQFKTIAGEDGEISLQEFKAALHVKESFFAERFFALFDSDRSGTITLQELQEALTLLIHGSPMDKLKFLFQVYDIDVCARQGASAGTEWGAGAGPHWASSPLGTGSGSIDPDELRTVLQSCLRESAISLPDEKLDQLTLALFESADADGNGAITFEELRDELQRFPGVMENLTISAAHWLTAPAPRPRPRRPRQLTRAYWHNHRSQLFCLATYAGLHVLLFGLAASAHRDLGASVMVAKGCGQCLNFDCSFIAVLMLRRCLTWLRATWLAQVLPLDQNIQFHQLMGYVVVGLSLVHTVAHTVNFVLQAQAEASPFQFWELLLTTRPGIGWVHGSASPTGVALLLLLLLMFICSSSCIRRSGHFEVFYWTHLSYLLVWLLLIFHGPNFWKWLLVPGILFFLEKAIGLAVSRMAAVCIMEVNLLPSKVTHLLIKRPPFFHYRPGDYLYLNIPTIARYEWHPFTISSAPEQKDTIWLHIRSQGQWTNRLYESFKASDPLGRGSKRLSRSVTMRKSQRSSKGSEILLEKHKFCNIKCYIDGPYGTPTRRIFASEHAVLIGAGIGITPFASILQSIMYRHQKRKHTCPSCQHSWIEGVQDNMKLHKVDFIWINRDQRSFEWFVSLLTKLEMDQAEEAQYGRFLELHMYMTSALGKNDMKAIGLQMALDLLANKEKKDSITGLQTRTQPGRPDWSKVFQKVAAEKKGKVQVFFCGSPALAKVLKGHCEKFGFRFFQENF
Assay [11] is described as follows: compound effects on lung adenocarcinoma cell viability – A549, calcein-AM fluorescence, 48 h, basal, profiling panel (AID 1162). Further: test concentration not given here. The following applies: higher = more signal.
Assay [12] is described as follows: compound effects on differentiated 3T3-L1 adipocyte viability – cell-based, 3T3-L1 adipocytes, calcein-AM fluorescence, 48 h, basal, profiling panel (AID 1163). Further: test concentration not given here. Conditions: 3T3-L1 adipocytes viability, higher = more signal.
Assay [13] is described as follows: compound effects on hepatocellular carcinoma cell viability – HepG2, calcein-AM fluorescence, 48 h, basal, profiling panel (AID 1164). Further: test concentration not given here. The following applies: higher = more signal.
The nature of assay [14]: compound effects on multiple myeloma cell viability – MM1S, calcein-AM fluorescence, 48 h, basal, profiling panel (AID 1165). Further: test concentration not given here. Conditions: higher = more signal.
The nature of assay [15]: calcein-AM signal in unstimulated myeloma cells – cell-based, calcein-AM fluorescence, 48 h, PK04 Diversity Set, profiling panel (AID 1166).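 Further: cells grown under basal conditions without added stimulus; test concentration not given here.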 Conditions: RPMI8226 myeloma viability, higher = more signal.
The nature of assay [16]: JC-1 mitochondrial signal, unstimulated HepG2 cells – cell-based, JC-1 fluorescence, 24 h, 100 nL compound, profiling panel (AID 1167). Further: test concentration not given here. Conditions: HepG2 mitochondrial potential, higher = more signal.
Assay [17] is described as follows: JC-1 mitochondrial signal, unstimulated adipocytes – cell-based, JC-1 fluorescence, 3T3-L1 adipocytes, 24 h, 100 nL compound, profiling panel (AID 1168). Further: test concentration not given here. Conditions: JC-1 mitochondrial fluorescence, higher = more signal, called active from +8 up or from −8 down.
Assay [18] in a line: JC-1 mitochondrial signal, unstimulated myeloma cells – cell-based, JC-1 fluorescence, RPMI8226, 24 h, 100 nL compound, profiling panel (AID 1169). Further: test concentration not given here. Conditions: JC-1 mitochondrial potential fluorescence, higher = more signal.
Assay [19] can be described thus: JC-1 mitochondrial signal, unstimulated MM1S myeloma – cell-based, JC-1 fluorescence, 24 h, 100 nL compound, profiling panel (AID 1170). Further: test concentration not given here. Conditions: MM1S mitochondrial potential, higher = more signal.
Assay [20] can be described thus: resazurin metabolic signal in A549 cells – cell-based, resazurin fluorescence, 24 h, PK04 Diversity Set, profiling panel (AID 1171). Further: test concentration not given here. Conditions: A549 viability, higher = more signal, called active from +8 up or from −8 down.

With `CN(C)C(=O)[C@@]1(Cc2ccccc2)COC(c2ccc(OCCCO)cc2)=N1`, the z-score was 1.54 (inactive) in assay [1]; 20.9 (active) in assay [3]; 3.73 (inactive) in assay [4]; 2.46 (inactive) in assay [5]; 1.09 (inactive) in assay [6]; 0.0912 in assay [7]. Further, the z-score was -1.26 (inactive) in [8]; 0.108 (inactive) in assay [9]; -1.21 in assay [10]; 0.0581 in [11]; -0.538 in assay [12]; -0.0485 in assay [13]. Besides, the z-score in assay [14] was -1.22; in assay [15], 0.726; in assay [16], -0.455; in [17], -0.384 (inactive); in [18] it was 0.0953; in assay [19], -1.17. For the same compound, in assay [20], the z-score is -0.193 (inactive). This compound registered a composite z-score in [2] of -0.57.
Consider `C=C(C)C1CCC(C(O)C2C=CC3C(=O)N(C)C(=O)C3N2Nc2cc(OC)c(OC)c(OC)c2)CC1` (stereo not given), for which the z-score in assay [1] was -1.67 (inactive); in assay [3], 0.541 (inactive); in assay [4], 0.61 (inactive); in assay [5], -0.256 (inactive); in assay [6], 0.901 (inactive); in assay [7], -0.681. The z-score in assay [8] is -1.86 (inactive); in [9], -2.78 (inactive); in assay [10] it was -2.92; in [11], -1.13; in [12], -1; in assay [13] it was -0.273. Besides, the z-score was -0.989 in assay [14]; -0.0317 in assay [15]; -0.648 in assay [16]; -0.696 (inactive) in assay [17]; -0.354 in assay [18]; -0.549 in assay [19]. Also, the z-score in [20] was -0.404 (inactive). Besides, in [2], the composite z-score was 0.361.
Turning to `C=CCNC(=O)[C@H]1[C@@H]2C(=O)O[C@@H](c3ccccc3)[C@@H](c3ccccc3)N2[C@@H](c2ccc(OCCO)cc2)[C@]12C(=O)N(C(=O)OCCOC)c1ccc(C#Cc3ccc(OC)cc3)cc12`, the z-score in assay [1] is 2.2 (inactive); in assay [3], 3.4 (inactive); in [4] it was 1.31 (inactive); in assay [5], -0.0152 (inactive); in [6] it was 0.121 (inactive); in assay [7] it was 2.44. The z-score in assay [8] is 1.19 (inactive); in assay [9], 0.615 (inactive); in assay [10] it was -0.0482; in [11] it was -0.394; in [12] it was 1.44; in assay [13] it was -0.652. For the same compound, the z-score in [14] was -0.303; in assay [15] it was -1.2; in assay [16] it was -1.22; in assay [17] it was 3.09 (inactive); in assay [18] it was -0.904; in assay [19], -0.529. Moreover, the z-score in [20] was 0.0724 (inactive). In addition, in assay [2], the composite z-score turned out to be 0.323.
Turning to `COC(=O)C(CC#Cc1ccc2c(c1)[C@]1(C(=O)N2)[C@H](C(=O)Nc2nc3ccccc3s2)[C@H]2C(=O)O[C@H](c3ccccc3)[C@H](c3ccccc3)N2[C@@H]1c1ccc(OCCO)cc1)C(=O)OC`, the z-score in assay [1] is 2.65 (inactive); in assay [3], 5.91 (inactive); in assay [4] it was 0.782 (inactive); in assay [5] it was 0.299 (inactive); in assay [6] it was -1.27 (inactive); in assay [7], 1.76. Further, the z-score is 1.1 (inactive) in [8]; 0.326 (inactive) in [9]; 0.613 in assay [10]; 0.686 in assay [11]; 1.18 in [12]; 1.64 in [13]. Also, the z-score was -0.82 in assay [14]; -1.97 in [15]; -3.2 in assay [16]; 1.59 (inactive) in [17]; -1 in assay [18]; -0.693 in assay [19]. In addition, in [20], the z-score was 0.0002 (inactive). Also, in assay [2], the composite z-score was 0.5.
